# Results from PubChem BioAssay AID1362 (SRMLSC, 2008).
# In all, about 190,000 compounds went through this assay and about 4,000 (2.1%) were called active. Cut-off read from the data, not from the text of the source: active = inhibition above about 58%; inactive = the rest, inconclusive results apart; tested in S. cerevisiae. The list comes from a sample in which actives are over-represented; it also holds similar structures and randomly drawn compounds.
# Assay: growth inhibition of WT strain, primary screen, mitochondrial fusion inhibitor project, WT and mutant strains, chemical genetic (AID 1362)
# Conditions: mitochondrial fusion phenotypic screen, at 10 µM
# [1] = WT strain, growth inhibition, stronger effect = higher value
Structure (SMILES),inhibition [1],inhibition (mutant strain inhibition)
C=CCc1cccc2cc(C(=O)NC3CCCC3)c(=O)oc12,3.26% (inactive),9.03%
CC(C)c1ccc(N2CCN(C(=O)c3ccccc3NC(=O)/C=C(\C(=O)O)c3ccccc3)CC2)cc1,71% (active),37.8%
CCn1cc(C(=O)NCCCN2CCCCCC2)c(=O)c2cc(S(=O)(=O)N3CCc4ccccc4C3)ccc21,4.36% (inactive),-2.13%
COC(=O)C1=C(C)N(C(C)c2ccccc2)C(=O)/C1=C\c1ccco1 (configuration not stated),58.3% (active),-4.58%
CCn1c(=S)[nH]c2sc3c(c2c1=O)CCCCC3,44.5% (inactive),47.1%
COc1ccc(CN2CN(C3CCCC3)CSC2=S)cc1,-12.1% (inactive),-26.6%
CCCc1ccc(OCC(=O)NNC(=S)NC(=O)c2ccco2)cc1,87.8% (inactive),88.2%
C/C(=N\NC(=S)NCc1ccccc1)C1CCCCC1,47.2% (inactive),53.3%
CCN1CCC2(CCN(Cc3cn[nH]c3-c3ccc(OC)c(F)c3)C2)C1 (configuration not stated),-2.46% (inactive),-5.08%
Brc1ccc2nc(N3CCCC3)sc2c1,14.9% (inactive),19.6%
CN1CCN(S(=O)(=O)c2cccc(C(=O)N3CCc4ccccc43)c2)CC1,-3.09% (inactive),-6.02%
COc1ccc(-c2cc(C3CCN(c4ncccc4[N+](=O)[O-])CC3)[nH]n2)cc1,72.2% (active),40.6%
CO/N=C/c1cn(-c2ccc(Cl)cc2)nn1,-5.72% (inactive),-2.58%
CCC1(C)Cc2c(sc3[nH]c(=S)n(Cc4ccccc4)c(=O)c23)CO1 (configuration not stated),71% (active),-13.6%
CCC(=O)NC(=S)Nc1ccc(NC(=O)c2ccco2)c(Cl)c1,8.3% (inactive),-0.75%
Cn1ccc(=NC=C(C#N)C#N)c2ccccc21,-8.61% (inactive),4.44%
CC(C)Oc1ccc(Cc2n[nH]c(=S)n2Cc2ccccc2)cc1Cl,66.9% (active),17.8%
CCCN(CC(=O)Nc1ccc(OC)c(OC)c1)CC(=O)Nc1ccc(F)c(F)c1F,4.56% (inactive),28.4%
CCOc1c(Cl)cc(/C=N/O)cc1OC,-6.94% (inactive),-20.7%
O=C(NCc1ccc(Cl)cc1)NCc1ccc(Cl)cc1,4.16% (inactive),4.87%
COC(=O)c1sccc1NC(=O)c1csc2c1CCCC2,71.3% (active),48.8%
COc1ccc2c(c1)CCc1c(C(=O)N3CCCC3)noc1-2,-10.3% (inactive),-6.91%

Structure (SMILES),inhibition [1],inhibition (mutant strain inhibition)
COc1ccc(Nc2cc(C)nc(-n3nc(C)cc3C)n2)cc1,76.8% (active),68.7%
COc1ccc(NC(=O)Nc2ccc3nsnc3c2)cc1,23.1% (inactive),-36.8%
Cc1ccc(S(=O)(=O)Nc2nc(N)n(-c3ccccc3)n2)cc1,-0.46% (inactive),3.67%
CCC(C)c1ccc(NC(=S)NCc2ccccn2)cc1 (configuration not stated),71% (active),62.6%
Cc1ccc(Cn2c(NC(=O)c3ccco3)nc3ccccc32)cc1,92.4% (active),-2.81%
COCCCNC(=O)Cn1c(=O)n(Cc2ccccc2Cl)c(=O)c2cc(OC)c(OC)cc21,-6.28% (inactive),4.75%
CC(=O)Nc1cccc(-c2nc3ccccc3s2)c1C,-0.41% (inactive),-5.28%
CS(=O)(=O)N(CC(=O)NC1CCCC1)Cc1ccc(F)cc1,1.23% (inactive),-0.09%
CC(C)CN1CCNC(=O)C1CC(=O)N(C)CC1CCOCC1 (configuration not stated),-4.62% (inactive),-8.09%
Cc1ccc(C(=O)N2CCCC(c3ccccc3)=N2)cc1,10.8% (inactive),2.44%
COC(=O)CSc1ccc2nnc(CCNS(=O)(=O)c3ccc(C)cc3)n2n1,8.31% (inactive),0.44%
Cc1ccc(CN(Cc2cccnc2)C(=S)Nc2cc(Cl)ccc2C)cc1,65.8% (active),29.6%
Cc1ccc(CNC(=O)CN2CCN(Cc3ccc(Cl)cc3)C2=O)cc1,4.82% (inactive),-0.06%
O=C1/C(=C/c2cccs2)CCC1C1CCCC1 (configuration not stated),9.28% (inactive),37.2%
Fc1ccc(N2CCN(Cc3cnc(Oc4ccc(Br)cc4)s3)CC2)cc1,59% (active),34%
CC1=CC=CC2=N/C(=N\S(=O)(=O)c3ccc(F)cc3F)c3ccccc3CN12,7.93% (inactive),-4.27%
COc1ccc(C(=O)N2CC3(C)CC2CC(C)(C)C3)cc1OC (configuration not stated),-9.9% (inactive),6.2%
Cc1cc(C)cc(NS(=O)(=O)c2ccc(Oc3ncc(C(F)(F)F)cc3Cl)cc2)c1,75.5% (active),23.7%
Cc1cc(C)cc(NC(=S)NCc2ccc(F)cc2)c1,42.3% (inactive),3.44%
Cc1ccccc1CC1(CO)CCCN(Cc2ccc3c(c2)OCCO3)C1 (configuration not stated),-4.77% (inactive),1.77%
OC(COc1ccc(CN2CCSCC2)cc1)CN1CCCCC1 (configuration not stated),-6.41% (inactive),3.34%
O=C(CN1CCN(c2ccc(Cl)cc2)CC1)NCc1cccs1,14.4% (inactive),-1.49%

Structure (SMILES),inhibition [1],inhibition (mutant strain inhibition)
COc1ccc(Br)cc1CN(C)CC(=O)Nc1cc([N+](=O)[O-])ccc1OC,-3.27% (inactive),14%
COCc1nnc(NC(=O)CS(=O)(=O)Cc2ccccc2)s1,-3.35% (inactive),-9.06%
C=CCn1c(CCc2ccc(OC(C)C)cc2)n[nH]c1=S,-7.58% (inactive),-5.68%
O=C1COc2ccc(NC(=O)N3CCN(c4ccc(F)cc4)CC3)cc2N1,74.7% (active),0.98%
Cc1nnc(SC(C(=O)Nc2cc(Cl)cc(Cl)c2)c2ccccc2)[nH]c1=O (configuration not stated),1.45% (inactive),9.8%
CCCn1c(C(O)c2ccc(OCC)cc2)nc2ccccc21 (configuration not stated),16.9% (inactive),18.6%
O=S(=O)(NCc1ccccc1)c1ccc(S(=O)(=O)N2CCCC2)cc1,5.86% (inactive),-0.28%
CCc1cc(-c2n[nH]c(=S)n2CC(C)C)cs1,66.2% (active),-0.18%
CC1CCN(c2ccc([N+](=O)[O-])cc2C(N)=O)CC1,3.04% (inactive),-16.1%
COc1nc(NC2CCCCC2)nc(N2CCCCCC2)n1,66.3% (active),28.3%
Cc1cccc(-n2cc(CN3CCN(C(=O)c4ncn[nH]4)CC3)c(-c3cccc(F)c3)n2)c1,10.2% (inactive),-17.8%
CCOc1ccccc1Oc1cn[nH]c1-c1ccc(OC)cc1O,61.8% (active),25.6%
CC(=O)OC(COc1ccc(F)cc1)Cn1cnc2ccccc21 (configuration not stated),-0.37% (inactive),4.78%
Cc1cc(C)cc(OCC(=O)Nc2ccc(S(=O)(=O)Nc3ccccn3)cc2)c1,-6.39% (inactive),-7.44%
COC(=O)C1=C(C)N(C)C(=S)NC1c1cc(OC)ccc1OC (configuration not stated),4.73% (inactive),3.84%
Cc1cc(C)nc(NS(=O)(=O)c2ccc(N/C=C\C(=O)c3cccs3)cc2)n1,-2.27% (inactive),7.04%
Cc1cc(C)c2[nH]c(=O)c(CN(Cc3ccccc3)C(=S)NCCCN(C)C)cc2c1,-2.4% (inactive),16.4%
CSC(=S)N/N=C/c1c[nH]c2ccccc12,65.8% (active),13.3%
C=CCn1c(SCc2nnc(-c3ccccc3)o2)nnc1C(O)c1ccccc1 (configuration not stated),-11.7% (inactive),-5.65%
S=c1nc(C23CC4CC(CC(C4)C2)C3)nc2sccn12,23.5% (inactive),16.9%
COc1ccc2occ(C(=O)c3ccc(N=C(C)N(C)C)cc3)c2c1,6.86% (inactive),8.79%
CCOC(=O)c1ccc(NC(=S)Nc2cc(C)cc(C)n2)cc1,12.9% (inactive),22.8%

Structure (SMILES),inhibition [1],inhibition (mutant strain inhibition)
FC(F)(F)COc1nc(N2CCCCC2)nc(N2CCNCC2)n1,3.34% (inactive),2.8%
COc1ccc(NC(C)=O)cc1NC(=O)CN1CCN(c2ccccn2)CC1,-13.6% (inactive),-9.7%
C/C(=N\NC(=O)c1cccc(N2CCCC2=O)c1)c1ccc(N)cc1,-2.44% (inactive),-3.4%
COc1ccccc1C(=O)N1CC2(C)CC1CC(C)(C)C2 (configuration not stated),18.6% (inactive),10.1%
CCC(C)CN1CCC(CO)(Cc2ccccc2Cl)CC1 (configuration not stated),11.3% (inactive),4.97%
Cc1cc(=O)oc(C)c1C(=O)Nc1cnc2ccccc2c1,98.9% (active),96.3%
CCC(=O)Nc1nc2ccccc2n1Cc1ccccc1C,32.7% (inactive),38.1%
c1ccc(Nc2nc(-c3ccncc3)cs2)nc1,23.8% (inactive),27.6%
Cc1onc(-c2ccccc2)c1C(=O)NNC(=S)NC(=O)c1ccc(F)cc1,14.1% (inactive),-24.2%
Cc1ccc(C)c(NC(=S)NNC(=O)c2csc(C)c2)c1,-2.09% (inactive),-14.4%
CC(C)(C)Oc1ncc(Br)c(OC(C)(C)C)n1,18.5% (inactive),15.1%
CN(C)c1ccc(/C=N/Nc2cc(N3CCOCC3)nc(N3CCOCC3)n2)cc1,2.15% (inactive),-1.62%
COc1ccccc1Oc1ccc(S(=O)(=O)Nc2cccnc2)cc1,7.74% (inactive),7.52%
O=C(Nc1ccnc(-c2ccncc2)n1)c1cccs1,-10.3% (inactive),11%
Cc1ccc(C(=O)O)cc1N1C(=O)CCCC1=O,-14.9% (inactive),-14.6%
O=S1(=O)CCC(NC(=S)SCc2ccccc2Br)C1 (configuration not stated),-2.13% (inactive),13.4%
CC(=O)NC(Cc1ccc(F)c(F)c1)C(=O)NC1CCN(c2nnnn2-c2ccccc2)CC1 (configuration not stated),-2.05% (inactive),7.21%
COc1ccc(Cl)cc1N(CC(=O)N1CCCCC1)S(C)(=O)=O,11.8% (inactive),0.08%
OCC1(CCOc2ccccc2)CCN(Cc2cn[nH]c2-c2ccccc2)CC1,15.8% (inactive),-2.31%
CCC(C(=O)OCC(=O)Nc1c(Cl)cc(Cl)cc1Cl)c1ccccc1 (configuration not stated),11.1% (inactive),-9.47%
